In PubChem BioAssay (NCATS):
Records with an inconclusive call do not appear. Calls of active or inactive are those of the source. The call rests on the fitted dose curve; in most records, active means well fitted inhibition curve with a large enough effect; inconclusive means small, poorly fitted or top-dose-only effect; inactive means flat fitted curve, though single readings scatter.

Experiments:
[1] = qHTS profiling for inhibitors of Plasmodium falciparum proliferation (AID 504749); further: nearly all actives have a fitted effect of over 60% in size;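 on activity, negative = inhibition: 0% = DMSO vehicle and full inhibition = artemisinin control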; details: P. falciparum in erythrocytes, SYBR Green DNA, 72 h
Method in brief: (§1)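 Parasite proliferation within erythrocytes, 72 h exposure. Endpoint: SYBR Green I fluorescence after overnight lysis at room temperature. Controls: 0.29 uM artemisinin, DMSO.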

3D7 = assay: as above; details: P. falciparum in erythrocytes, SYBR Green DNA, 72 h; series mostly up to 28.7 µM
Method in brief: as §1

7G8 = assay: as above; details: P. falciparum in erythrocytes, SYBR Green DNA, 72 h; series mostly up to 28.7 µM
Method in brief: as §1

AA1029 = assay: as above; details: P. falciparum in erythrocytes, SYBR Green DNA, 72 h; series mostly up to 28.7 µM
Method in brief: as §1

AS120 = assay: as above; details: P. falciparum in erythrocytes, SYBR Green DNA, 72 h; series mostly up to 28.7 µM
Method in brief: as §1

ATS189 = assay: as above; details: P. falciparum in erythrocytes, SYBR Green DNA, 72 h; series mostly up to 28.7 µM
Method in brief: as §1

ATS95 = assay: as above; details: P. falciparum in erythrocytes, SYBR Green DNA, 72 h; series mostly up to 28.7 µM
Method in brief: as §1

C2A = assay: as above; details: P. falciparum in erythrocytes, SYBR Green DNA, 72 h; series mostly up to 28.7 µM
Method in brief: as §1

CP185 = assay: as above; details: P. falciparum in erythrocytes, SYBR Green DNA, 72 h; series mostly up to 28.7 µM
Method in brief: as §1

CP191 = assay: as above; details: P. falciparum in erythrocytes, SYBR Green DNA, 72 h; series mostly up to 28.7 µM
Method in brief: as §1

CP192 = assay: as above; details: P. falciparum in erythrocytes, SYBR Green DNA, 72 h; series mostly up to 28.7 µM
Method in brief: as §1

CP194 = assay: as above; details: P. falciparum in erythrocytes, SYBR Green DNA, 72 h; series mostly up to 28.7 µM
Method in brief: as §1

CP201 = assay: as above; details: P. falciparum in erythrocytes, SYBR Green DNA, 72 h; series mostly up to 28.7 µM
Method in brief: as §1

CP203 = assay: as above; details: P. falciparum in erythrocytes, SYBR Green DNA, 72 h; series mostly up to 28.7 µM
Method in brief: as §1

CP211 = assay: as above; details: P. falciparum in erythrocytes, SYBR Green DNA, 72 h; series mostly up to 28.7 µM
Method in brief: as §1

CP215 = assay: as above; details: P. falciparum in erythrocytes, SYBR Green DNA, 72 h; series mostly up to 28.7 µM
Method in brief: as §1

CP217 = assay: as above; details: P. falciparum in erythrocytes, SYBR Green DNA, 72 h; series mostly up to 28.7 µM
Method in brief: as §1

[2] = at 12.8 µM (top of the series), parasite line A
[3] = at 12.8 µM (top of the series), parasite line B
[4] = at 28.7 µM (top of the series), parasite line A
[5] = at 28.7 µM (top of the series), parasite line B
Potency means the concentration at half of the fitted maximal effect.

CCOC(=O)c1ccc(N)cc1
inactive: activity, negative = inhibition [1, 2] 6.05% | activity, negative = inhibition [1, 3] 7.01% | Potency (3D7) | Potency (7G8) | Potency (AA1029) | Potency (AS120) | Potency (ATS189) | Potency (ATS95) | Potency (C2A) | Potency (CP185) | Potency (CP191) | Potency (CP192) | Potency (CP194) | Potency (CP201) | Potency (CP203) | Potency (CP211) | Potency (CP215) | Potency (CP217)

C#C[C@]1(O)CC[C@H]2[C@@H]3CCC4=Cc5oncc5C[C@]4(C)[C@H]3CC[C@@]21C
inactive: activity, negative = inhibition [1, 4] -28.2% | activity, negative = inhibition [1, 5] -11.7% | Potency (3D7) | Potency (7G8) | Potency (AA1029) | Potency (AS120) | Potency (ATS189) | Potency (ATS95) | Potency (C2A) | Potency (CP185) | Potency (CP191) | Potency (CP192) | Potency (CP194) | Potency (CP201) | Potency (CP203) | Potency (CP211) | Potency (CP215) | Potency (CP217)

CCCN(CCC)S(=O)(=O)c1ccc(C(=O)O)cc1
inactive: activity, negative = inhibition [1, 4] 12.1% | activity, negative = inhibition [1, 5] 6% | Potency (3D7) | Potency (7G8) | Potency (AA1029) | Potency (AS120) | Potency (ATS189) | Potency (ATS95) | Potency (C2A) | Potency (CP185) | Potency (CP191) | Potency (CP192) | Potency (CP194) | Potency (CP201) | Potency (CP203) | Potency (CP211) | Potency (CP215) | Potency (CP217)

O=C(Nc1cccc(C2=NCCN2)c1)Nc1cccc(C2=NCCN2)c1
active: Potency ([1]; parasite line A) 8910 nM | Potency ([1]; parasite line B) 11200 nM | Potency (3D7) 10000 nM | Potency (7G8) 398 nM | Potency (AA1029) 7080 nM | Potency (AS120) 2820 nM | Potency (ATS189) 2820 nM | Potency (ATS95) 5010 nM | Potency (C2A) 5010 nM | Potency (CP185) 4470 nM | Potency (CP191) 1120 nM | Potency (CP192) 15100 nM | Potency (CP194) 15100 nM | Potency (CP201) 13500 nM | Potency (CP203) 15100 nM | Potency (CP211) 13500 nM | Potency (CP215) 12 µM | Potency (CP217) 3550 nM

Nc1ccc(S(=O)(=O)NCc2ccccc2)cc1
inactive: activity, negative = inhibition [1, 4] 4.25% | activity, negative = inhibition [1, 5] 6.29% | Potency (3D7) | Potency (7G8) | Potency (AA1029) | Potency (AS120) | Potency (ATS189) | Potency (ATS95) | Potency (C2A) | Potency (CP185) | Potency (CP191) | Potency (CP192) | Potency (CP194) | Potency (CP201) | Potency (CP203) | Potency (CP211) | Potency (CP215) | Potency (CP217)

O=C1C(=O)c2ccccc2C(O)=C1C1CCC(c2ccc(Cl)cc2)CC1 (stereo not given)
active: Potency ([1]; parasite line A) 1.4 nM | Potency ([1]; parasite line B) 3.2 nM | Potency (3D7) 3.2 nM | Potency (7G8) 1.1 nM | Potency (AA1029) 3.2 nM | Potency (AS120) 4 nM | Potency (ATS189) 2.8 nM | Potency (ATS95) 4 nM | Potency (C2A) 7.9 nM | Potency (CP185) 3.5 nM | Potency (CP191) 2.8 nM | Potency (CP192) 5.1 nM | Potency (CP194) 5.7 nM | Potency (CP201) 6.4 nM | Potency (CP203) 6.4 nM | Potency (CP211) 5.7 nM | Potency (CP217) 1.4 nM

CCN1/C(=C/C=C/c2sc3ccccc3[n+]2CC)Sc2ccccc21
active: Potency ([1]; parasite line A) 89.1 nM | Potency ([1]; parasite line B) 178 nM | Potency (3D7) 141 nM | Potency (7G8) 79.4 nM | Potency (AA1029) 178 nM | Potency (AS120) 199 nM | Potency (ATS189) 158 nM | Potency (ATS95) 178 nM | Potency (C2A) 126 nM | Potency (CP185) 112 nM | Potency (CP191) 100 nM | Potency (CP192) 379 nM | Potency (CP194) 478 nM | Potency (CP201) 849 nM | Potency (CP203) 675 nM | Potency (CP211) 379 nM | Potency (CP215) 0.675 µM | Potency (CP217) 178 nM

CCNC(=O)NCc1cccc(Cl)c1
inactive: activity, negative = inhibition [1, 4] 14.6% | activity, negative = inhibition [1, 5] 3.44% | Potency (3D7) | Potency (7G8) | Potency (AA1029) | Potency (AS120) | Potency (ATS189) | Potency (ATS95) | Potency (C2A) | Potency (CP185) | Potency (CP191) | Potency (CP192) | Potency (CP194) | Potency (CP201) | Potency (CP203) | Potency (CP211) | Potency (CP215) | Potency (CP217)

COc1cc(C(=O)N2CCCCCCC2)cc(OC)c1OC
inactive: activity, negative = inhibition [1, 4] 22.3% | activity, negative = inhibition [1, 5] 22.7% | Potency (3D7) | Potency (7G8) | Potency (AA1029) | Potency (AS120) | Potency (ATS189) | Potency (ATS95) | Potency (C2A) | Potency (CP185) | Potency (CP191) | Potency (CP192) | Potency (CP194) | Potency (CP201) | Potency (CP203) | Potency (CP211) | Potency (CP215) | Potency (CP217)

Cc1cccc(C)c1NC(=O)CN1CCCC1
inactive: activity, negative = inhibition [1, 4] -5.07% | activity, negative = inhibition [1, 5] 5.99% | Potency (3D7) | Potency (7G8) | Potency (AA1029) | Potency (AS120) | Potency (ATS189) | Potency (ATS95) | Potency (C2A) | Potency (CP185) | Potency (CP191) | Potency (CP192) | Potency (CP194) | Potency (CP201) | Potency (CP203) | Potency (CP211) | Potency (CP215) | Potency (CP217)

COc1cc(C(=O)NCc2ccc(OCCN(C)C)cc2)cc(OC)c1OC
inactive: activity, negative = inhibition [1, 2] -2.54% | activity, negative = inhibition [1, 3] -4.52% | Potency (3D7) | Potency (7G8) | Potency (AA1029) | Potency (AS120) | Potency (ATS189) | Potency (ATS95) | Potency (C2A) | Potency (CP185) | Potency (CP191) | Potency (CP192) | Potency (CP194) | Potency (CP201) | Potency (CP203) | Potency (CP211) | Potency (CP215) | Potency (CP217)

COc1cc(C(=S)N2CCOCC2)ccc1O
inactive: activity, negative = inhibition [1, 4] 1.83% | activity, negative = inhibition [1, 5] -2.75% | Potency (3D7) | Potency (7G8) | Potency (AA1029) | Potency (AS120) | Potency (ATS189) | Potency (ATS95) | Potency (C2A) | Potency (CP185) | Potency (CP191) | Potency (CP192) | Potency (CP194) | Potency (CP201) | Potency (CP203) | Potency (CP211) | Potency (CP215) | Potency (CP217)

CCCc1ncc(C[n+]2ccccc2C)c(N)n1
inactive: activity, negative = inhibition [1, 2] 11.9% | activity, negative = inhibition [1, 3] 12% | Potency (3D7) | Potency (7G8) | Potency (AA1029) | Potency (AS120) | Potency (ATS189) | Potency (ATS95) | Potency (C2A) | Potency (CP185) | Potency (CP191) | Potency (CP192) | Potency (CP194) | Potency (CP201) | Potency (CP203) | Potency (CP211) | Potency (CP217)

COc1ccccc1N1CCN(CCCCNC(=O)c2ccc(-c3ccc(C(C)=O)cc3)cc2)CC1
inactive: activity, negative = inhibition [1, 4] 15.8% | activity, negative = inhibition [1, 5] 20.5% | Potency (3D7) | Potency (AA1029) | Potency (AS120) | Potency (ATS189) | Potency (ATS95) | Potency (C2A) | Potency (CP185) | Potency (CP191) | Potency (CP192) | Potency (CP194) | Potency (CP201) | Potency (CP203) | Potency (CP211) | Potency (CP215) | Potency (CP217)
active: Potency (7G8) 12600 nM
